Reference: ChEMBL document CHEMBL4513216, “Probing the Open Global Health Chemical Diversity Library for Multistage-Active Starting Points for Next-Generation Antimalarials” (ACS Infect Dis, 2020)
Screen size: about 69,000 compounds; about 8,600 (12%) showed an effect of 50% or more. Shown is part of a subset that was picked to be rich in strong results.

Each molecule was assayed on Plasmodium berghei (assay: Screen against P. berghei liver stage (PbLuc), transformed with Luciferase, at 10uM). Details: tested at 10 uM.
Format: functional, HepG2

Compound | INHIBITION [%]
Cc1nccc(CNC(=O)CCc2c(C)nc3cc(O)nn3c2C)n1 | -9.19
Cc1csc(N2CCN(CC(=O)Nc3ccncc3)CC2C)n1 (stereo not given) | 71.75
CC(C)c1cc(C(=O)N2CCCC(n3cncn3)C2)n[nH]1 (stereo not given) | 15.6
CC1CCCCN1C(=O)CN1CCN(c2ccc3nncn3n2)CC1 (stereo not given) | 24
Cc1c(C(=O)NCCC(=O)N2CCCC2)cccc1-c1ccccn1 | 71.4
CNC1CCCN(Cc2noc(C3CC3)n2)C1 (stereo not given) | -17.4
COc1c(CNCc2ccc(N3CCCC3)nc2)c(C(C)C)nn1C | 7.95
COCc1ncc(CN(CCN(C)C)Cc2ccc(C)s2)cn1 | 38.7
Cn1ccc(C(=O)NC2CCC23CCN(Cc2nccs2)CC3)c1 (stereo not given) | 38.2
COC(=O)CCN(C)C(=O)c1csc(Cc2ccccc2F)n1 | 91.3
Cc1noc(CNC(=O)NCC2(C)CCCc3ccccc32)n1 (stereo not given) | 6.29
COCC(O)CN1CC(C)(C)CN(C(=O)CCc2ccccc2)CC1=O (stereo not given) | -39.8
O=C(c1ccncc1)N1CCN(c2ccc(F)cc2Cl)CC1 | 23.8
Cc1cnn(C2CN(Cc3noc(-c4ccccc4)n3)C2)c1 | 8.77
Cc1ncoc1C(=O)N1CCn2c(COc3cccnc3)cnc2C1C (stereo not given) | 5.67
Cc1ccc(CN2CCC(O)(Cn3nc(-c4cccs4)oc3=O)CC2)o1 | 14.6
O=C(c1cnccn1)N1CCN2C[C@H](OCc3ccccn3)C[C@H]2C1 | -0.182
COc1c(CNCc2ccc(N(C)C)nc2)c(C)nn1C | 11.25
O=C(C1CCOCC1)N1C[C@@H]2OCCN(CCN3CCCC3)[C@@H]2C1 | 46.7
CN(C)c1nc2c(c(N3CCC(O)CC3)n1)CN(CC1CCNC1)CC2 (stereo not given) | 18.5
O=C(NCC1CC1)C1=NOC2(CCN(Cc3ccsc3)C2)C1 (stereo not given) | 38.5
Cc1cc(C(=O)N2CCC3(CC2)c2nc[nH]c2CCN3CC(C)C)no1 | 20.4

Compound | INHIBITION [%]
NS(=O)(=O)c1cnn(CC(=O)Nc2c(Cl)cccc2Cl)c1 | 42.3
Cn1cc(C2CCCN2C(=O)COCCc2ccccc2)cn1 (stereo not given) | -32
Cc1cnn(CC(=O)NCC2(O)CCCc3ccccc32)c1 (stereo not given) | 80.5
CN(C)c1cc(CNC(=O)C2COc3ccccc3O2)ccn1 (stereo not given) | 2.45
CN(C)CCO[C@@H]1CC[C@H]2[C@H]1OCCN2C(=O)COc1ccccc1 | 22.2
Cn1ccc2c(ccn2CC(=O)Nc2ccc(Br)cc2)c1=O | 63.5
CC(=O)N1Cc2ccccc2CC1C(=O)Nc1cc(C)ccn1 (stereo not given) | 56.5
O=C(c1ccc(Cl)o1)N1CCCN(Cc2cscn2)CC1 | 50.4
Fc1cccc(CN2CCC(c3n[nH]c4ncccc34)CC2)c1F | 42.6
CS(=O)(=O)N1CCC(c2nnc3ccc(C(=O)N4CCCC4)cn23)C1 (stereo not given) | 40.4
CNC(=O)[C@H]1CC[C@@H]2[C@@H](CCN2CCOCc2ccccc2)O1 | 45.7
CC(C)NC(=O)C1CCC2(CCN(Cc3cnn(C)c3)CC2)C1 (stereo not given) | -13.7
CS(=O)(=O)N1CCCC1CS(=O)(=O)c1ccccc1 (stereo not given) | 66.9
COc1ccc(C(=O)N(C)Cc2ncc(C)c(OC)c2C)c(OC)c1 | 1.11
CCC(=O)N1CCCCC1c1nc(O)c2c(n1)CN(S(C)(=O)=O)CC2 (stereo not given) | 10.9
COCC1CN(Cc2ccc(F)cc2)Cc2nnn(CC3CC3)c21 (stereo not given) | -9.54
Cc1cc(N)nc(SC2CCCN(Cc3ccccc3)C2=O)n1 (stereo not given) | 26.8
Cc1nc(NCC2CC2)nc2c1COCC21CCN(C)C1 (stereo not given) | 31.3
O=C1CC(c2ccc3c(c2)OCO3)c2c(n3ccsc3nc2=O)N1 (stereo not given) | 5.85
CN(Cc1ccc(Cl)s1)C(=O)CN(C)C1CCCc2ccccc21 (stereo not given) | 85.9
COc1ccc(COCC(O)CNC(=O)c2ccc(C#N)cc2)cc1 (stereo not given) | 46.2
O=C(NCc1ccc2c(c1)OCO2)Nc1cccnc1N1CCCC1 | -4.94

Compound | INHIBITION [%]
O=C(c1ccc(C2CCCN2C(=O)c2ccc[nH]2)s1)N1CCSCC1 (stereo not given) | -32.2
COc1ccc(CN2CCN(C(C)=O)CC2)cc1SC(F)(F)F | 21.9
CCc1cc(NCCCc2nc(C)no2)nc(-c2ccncc2)n1 | 17.6
COCCN1CCCC(CN(C)c2nc3c(s2)c(C)nn3C)C1 (stereo not given) | 3.96
NC(=O)Nc1cccc(C(=O)N(Cc2ccncc2)C2CC2)c1 | 71.1
Cc1ccc(NC(=O)C(C)n2ccc(C(F)(F)F)n2)nc1 (stereo not given) | 20.9
Cc1cnc(N2CCOCC3(CCN(c4ccccn4)C3)C2)nc1 (stereo not given) | 34.4
COc1ccc(CN2CCCC(Cn3nc(C)nc3C)C2)cc1F (stereo not given) | -15.8
O=C(NCCc1ccccn1)C1CC(=O)N(CC(F)(F)F)C1 (stereo not given) | 2.3
COc1ccc(-c2cn3c(n2)CO[C@@H](CNCc2ccccn2)C3)cc1 | 66.9
O=C(NC1CC1)[C@@H]1C[C@@H]2CCN(Cc3ccoc3)C[C@@H]2O1 | 49.4
O=C(c1nc(COc2ccc3c(c2)OCO3)no1)N1CCCC1 | 13.4
CCc1ncc(CN(CCc2ccccc2)Cc2cccs2)cn1 | 45.1
Cc1ccc(-c2nc(C(=O)N3CCOCC3)cs2)c(C)c1 | -3.85
O=C(c1cc[nH]n1)N1CC[C@@H]2CN(Cc3ccncc3)S(=O)(=O)[C@@H]2CC1 | 26.5
Cc1cnc2c(c1NCc1ccccn1)c(=O)n(C)c(=O)n2C | 8.31
CCN(CC)CCNc1c(-c2ccccc2)c(=O)c1=O | 4.07
NC(=O)C(NCc1cccs1)c1ccccc1 (stereo not given) | 60.1
O=C(C1SCCc2sccc21)N1CCCCC1 (stereo not given) | 62
Cc1ccc(C(=O)N2CCn3cnc(COCC4CC4)c3C2)cn1 | 45.2
CSc1ccccc1C(C(=O)O)N(C)CC1CCOCC1 (stereo not given) | -0.27
COc1ccccc1CNCc1nn(-c2ccccc2)c2c1CCC2 | 36.8

Compound | INHIBITION [%]
CCN1C[C@@H]2[C@@H](OC)CCN(C(=O)c3cc(C)nn3CC)[C@@H]2C1 | 84.1
Cc1cc(C(F)(F)F)nc(CNC(=O)CCn2cccn2)n1 | 58.1
CCC(c1ccccc1)N1CCN(CCO)CC1 (stereo not given) | 52.1
CCCNC(=O)CSCc1ccc(S(=O)(=O)N(C)C)o1 | 53.7
c1cnc(N2CCCC3(COCCN(CC4CC4)C3)C2)nc1 (stereo not given) | -6.23
O=c1ccc2c(n1CC1CC1)CCC(NS(=O)(=O)C1CC1)C2 (stereo not given) | 14.8
Cn1ncc2c1CCCN(C(=O)C1CCC1)C2 | 10.855
CC1=Nc2c(c(=O)[nH]n2C(C)C)C(c2ccccc2)S1 (stereo not given) | 7.11
CCc1nnc2n1CCN(C(=O)CCOc1cc(C)ccc1C)C2 | -3.19
CC(C)NC(=O)CN1CCCNCC1 | 3.77
COCC1CC2(CCN(Cc3ccco3)CC2)CN1C(C)C (stereo not given) | 14.6
CCOc1ccccc1CNC1CCCN(Cc2noc(C)n2)C1 (stereo not given) | 21.5
O=C(c1cc[nH]n1)N1CCN(C(c2ccccc2)C(F)(F)F)CC1 (stereo not given) | 17.1
CNS(=O)(=O)c1ccc(CN2CCCC2c2ccc(F)cc2)cc1 (stereo not given) | 51.3
Cc1cn2c(n1)C(CNCc1cccc3c1OCO3)CCC2 (stereo not given) | 62
OCCN(Cc1ccccc1)Cc1nc(-c2ccc3c(c2)OCO3)no1 | 35.1
Cn1cc(C2CCCN2Cc2csc(-c3ccccc3)n2)cn1 (stereo not given) | -38.2
CN1Cc2ccccc2CC2(CCN(Cc3nccn3C)CC2)C1=O | 34.5
CN1CCN(Cc2cn3c(n2)CN(C(=O)c2cccn2C)CC3)CC1 | 54.7
O=C(Cc1cccnc1)N1CCCC2(CCN(C3CCOCC3)C2)C1 (stereo not given) | -62.2
CCOCc1cnc2n1CCN(C(=O)C1=CCCC1)C2C (stereo not given) | 5.96
CCC(CO)N(Cc1cccc(-n2cccn2)c1)Cc1ccccn1 (stereo not given) | 25.5

Compound | INHIBITION [%]
NC(=O)c1cnn2c(C3CCN(CCO)CC3)ccnc12 | 14.55
NC(=O)c1ccccc1-n1cc(-c2cccc(C(=O)O)c2)cn1 | 71.5
CCn1nc(C)c2nc(C)nc(NCCc3ccccc3)c21 | 46.4
COc1ncccc1CNC(=O)c1cc(C)on1 | -41.1
O=C(c1cscn1)N1CC[C@]2(C[C@@H](OCCN3CCCC3)CO2)C1 | 43.2
Cc1nc2oc(C(=O)N3CCCC3)c(N)c2c2c1CCCC2 | 16
O=C(c1cc[nH]n1)N1CCC(F)(F)C2(CCN(c3ccccn3)C2)C1 (stereo not given) | 37.8
O=C(CCNC(=O)c1ccoc1)Nc1cccc(F)c1 | -4.82
O=C(NC[C@H]1OC[C@@H](NC2COC2)[C@@H]1O)C1CCCC1 | 29
Cc1ccc2snc(C(=O)N3CCN(C(=O)NCCC(C)C)CC3)c2c1 | 28.4
CC(=O)N1[C@@H](C(=O)NCC2CC2)C[C@@H]2CN(Cc3nccs3)C[C@@H]21 | 39.5
COCc1cc(N2CCOC(c3ccc(Cl)cc3)C2)ncn1 (stereo not given) | 8.64
O=C(CCn1ccc2cc(Br)ccc21)/N=c1\[nH]nc(C2CCCO2)s1 (stereo not given) | 35.1
Cc1cc(CNC(=O)N2CCN(c3ccccc3)CC2)no1 | 14.2
c1cncc(OCCNC2Cc3ccccc3C2)c1 | 39.7
COc1cccc(CC(=O)N2CC[C@@H]3CN(C)S(=O)(=O)[C@@H]3CC2)c1 | -1.28
O=C(CCc1ccsc1)N1CCCC(N2CCNC2=O)C1 (stereo not given) | -5.26
CCCn1nccc1-c1nccnc1CC1CCN(C(C)=O)C1 (stereo not given) | 7.19
Cc1cc(NC(=O)NCC(C(C)C)N2CCOCC2)n(C)n1 (stereo not given) | 28.8
N#Cc1ccc(CN2CCCCC2Cn2cccn2)cc1 (stereo not given) | -32
C=Cc1ccc(C(=O)N2CCCC(Nc3ccccc3)C2)cc1 (stereo not given) | 50.3
Cc1cc(N2CCC(N(C)C(=O)c3ccccc3F)CC2)nc(C)n1 | 56.1
